Source: PubChem BioAssay (Broad Institute)
Rows were chosen to be rich in hits. Some 4.1% of all compounds tested hit in one or more screens of this group.
Casp6 inh = caspase-6 (human) enzyme inhibition | AID 686996 | inhibition, % at 12.5 µM | hit rate 0.53% among 350,000 | purified caspase-6, Z-VEID-R110 cleavage fluorescence;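 active = mean inhibition across replicates at least about 35%, with every replicate also reaching that limit, limit read from the data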;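 note: 0% = median of neutral control wells and 100% = no fluorescence left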
Target sequence (P55212 24-179 limits assumed): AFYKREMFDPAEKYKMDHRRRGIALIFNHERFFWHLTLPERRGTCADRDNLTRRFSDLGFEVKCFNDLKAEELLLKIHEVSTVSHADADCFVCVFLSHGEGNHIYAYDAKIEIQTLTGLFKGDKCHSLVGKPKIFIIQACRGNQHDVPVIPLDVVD
Target sequence (P55212 194-293 limits assumed): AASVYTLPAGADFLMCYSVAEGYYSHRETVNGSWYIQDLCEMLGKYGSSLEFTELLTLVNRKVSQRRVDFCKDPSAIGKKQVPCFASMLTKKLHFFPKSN
PglD DTNB = inhibitors of Campylobacter jejuni PglD acetyltransferase; purified PglD enzyme, DTNB colorimetric CoA detection; AID 602405; inhibition, % at 12.5 µM; hit rate 0.098% among 360,000; in the data active = inhibition above about 16%, passing the limit was not always enough
Env fusion inh = blocks HIV Env-driven cell-cell fusion; HeLa-JRFL Env/CEM21 cell fusion, luciferase; inhibition, % at 12.3 µM; hit rate 1.1% among 360,000;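 active = mean replicate inhibition score of at least 50 and every replicate individually at or above 50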;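 note: 0% = plate neutral controls and 100% = maraviroc near 300 nM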
F508del corr = CFTR F508del correction in bronchial cells | CFBE cells, YFP halide quenching; stimulated with forskolin plus potentiator P3; % fluorescence drop versus neutral controls | hit rate 0.36% among 350,000 | activity (quench increase), % at 7.58 µM;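 active = mean added fluorescence quench of at least 8% versus neutral control, with both replicates also reaching 8%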;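 note: cells transiently co-express mutant CFTR-F508del with the halide-sensitive YFP; corrector assay measuring rescue of mutant channel to the surface after 24 h compound exposure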
ALR H2O2 inh = blocks human ALR sulfhydryl oxidase activity | P55789 | purified ALR, DTT oxidation, H2O2 HRP-luminol luminescence | inhibition, % (no concentration beside the values) | hit rate 3.8% among 290,000 | AID 485317;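 active = mean replicate inhibition above about 79%, with every replicate also reaching it, limit read from the data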
NSD2 HMT inh = NSD2 (human) methyltransferase inhibition. inhibition, % at 12.5 µM. hit rate 0.54% among 310,000. NSD2 peptide methylation, AlphaScreen, 120 min; in the data active = inhibition above about 50%
AlphaScreen art = interferes with AlphaScreen signal, flagging NSD2 false positives | shares compounds with NSD2 HMT inh | AlphaScreen artifact counterscreen, preloaded methylated H4 peptide | AC35, µM (highest dose often 10 µM), without a hit: top-dose activity change, negative = signal loss | hit rate 9.4% among 1,500 | AID 1053174; call rule not given here
Active calls of the source: *; ? = inconclusive; . = no result shown; [ ] = dose if it differs, or a comment.

SMILES	Casp6 inh	PglD DTNB	Env fusion inh	F508del corr	ALR H2O2 inh	NSD2 HMT inh	AlphaScreen art
CC1OC(Nc2cccc3ccccc23)C(O)C(O)C1O (stereo unspecified)	.	-11	.	.	42	65*	-2%
COC(=O)C[C@@H]1C[C@@H]2c3cc(NC(=O)CN(C)C)ccc3O[C@@H]2[C@H](CO)O1	-1	7	2[16.7 µM]	-4	.	.	.
CCn1cc(/C=N\NC(=O)C2(C)CC2(Cl)Cl)c(C)n1 (stereo unspecified)	.	3	.	.	-3	63*	2%
Cc1cc(C(=O)COc2cccc(-n3cnnn3)c2)c(C)n1-c1ccccc1	.	-2	-41	.	-21	56*	-1%
N#C/C(=C/c1cccc(O)c1)C(=O)NCc1ccc(Cl)cc1	-1	1	-18	-1	0	-5	.
Nc1cccc2cnccc12	.	1	26	.	45	107*	-5%
CNC[C@@H]1OCCCC[C@@H](C)Oc2ccc(N(C)C)cc2C(=O)N([C@@H](C)CO)C[C@H]1C	2	.	.	-1	.	.	.
O=C(O)CN1C(=O)/C(=C\c2cc(Br)ccc2OCc2ccc(F)cc2)SC1=S	39*	-9	-27	4	66	104*	-11%
CC(C)C#Cc1ccc([C@H]2[C@@H](C#N)N(C(=O)c3ccccn3)[C@@H]2CO)cc1	1	3	-32[16.7 µM]	3	.	.	.
CC1(CC(=O)N/N=C/c2cc([N+](=O)[O-])c(O)cc2O)OCCO1	69*	.	-1	2	43	60*	0%
COc1ccc(Cc2ccccc2C(=O)O)cc1	-2	-5	-17	3	.	50*	1%
O=C(C[C@@H]1CC[C@@H]2[C@H](COC[C@H](O)CN2C(=O)c2ccc(F)cc2)O1)Nc1ccc(-c2ccccc2)cc1	-1	0	23[16.7 µM]	3	.	.	.
Cc1ccc(Cl)cc1N1CCN(C(=O)c2ccc3nc[nH]c3c2)CC1	6	.	12	.	-1	51*	-5%
Oc1ccc(C2=Nn3c(nnc3-c3ccco3)SC2)cc1O	.	.	.	.	58	62*	-23%
CCN(CC)CCCN(Cc1cc2cc3c(cc2[nH]c1=O)OCCO3)C(=O)Nc1ccccc1	.	-2	.	.	-8	93*	2%
Cc1ccc(-c2ccc(/C=C(\C#N)C(=O)Nc3cc(C)nn3-c3ccccc3)o2)cc1	.	.	.	.	-6	.	.
CC1(C)NC(=O)N(CCCOc2ccccc2Br)C1=O	.	2	-10	.	-4	70*	-2%
c1coc(-c2nc(-c3ccco3)c(-c3ccco3)nc2-c2ccco2)c1	.	-3	-4	.	13	149*	-6%
CC1CN(Cc2nc3c(c(=O)n(C)c(=O)n3C)n2CCCc2ccccc2)CC(C)O1 (stereo unspecified)	.	6	.	.	.	109*	0%
COc1cc(NC(=O)c2ccccc2)c(OC)cc1NC(=O)CSc1[nH]c(=O)cc(C)c1C#N	1	4	-88	6	-19	130*	-6%
O=C(CSCc1ccccc1Cl)N/N=C/c1ccco1	3	.	-17	-4	-3	3	.
O=C(Nc1ccccc1)N1CCCC(c2nc(-c3ccc(F)cc3)no2)C1 (stereo unspecified)	.	-13	.	.	-15	46	.
O=C(CSc1c2c(nc3cc(Cl)ccc13)CCCC2)NCc1ccco1	.	2	-76	.	.	2	.
O=C(O)c1cccc(NC2=C(Cl)C(=O)c3ccccc3C2=O)c1	25	4	-18	1	.	99*	-4%
CN(C)c1cc(Cl)c2nonc2c1N	99*	-1	-8	-6	.	104*	1%
SMILES	Casp6 inh	PglD DTNB	Env fusion inh	F508del corr	ALR H2O2 inh	NSD2 HMT inh	AlphaScreen art
Cc1nnc(Sc2cc(NCCCO)c([N+](=O)[O-])c3nonc23)s1	13	.	-5	-9	.	.	.
Nc1n[nH]c(C(F)(F)F)c1-c1ccccc1	1	-7	-1	1	-2	0	.
C[C@H](CO)N1C[C@H](C)[C@@H](CN(C)S(=O)(=O)c2cccs2)Oc2ccc(NC(=O)NC3CCCCC3)cc2CC1=O	2	5	-3[16.7 µM]	2	.	.	.
C[C@@H]1CCCCO[C@H](CN(C)Cc2ccc(C(F)(F)F)cc2)[C@H](C)CN([C@H](C)CO)C(=O)c2cc(NC(=O)Nc3ccccc3)ccc2O1	.	0	?	-6	.	.	.
Nc1cc(C(=O)OCC(=O)N2CCCC2)ccc1Cl	.	3	.	.	.	0	.
N#C/C(=N\Nc1ccccc1Cl)C(=O)c1ccccc1	.	-1	-72	.	.	-3	.
CC(C)OC(=O)c1ccc(NCc2cc(O)ccc2O)cc1	-4	.	-67	-2	.	4	.
